These results are taken from PubChem BioAssay AID588342 (National Center for Advancing Translational Sciences (NCATS), 2011).

The campaign covered roughly 360,000 compounds. About 25,000 (6.9%) were called active. Where a call stands in place of a potency, no number is given. About 9% were inconclusive and are not listed. The call rests on the fitted dose curve; in most records, active means well fitted inhibition curve with a large enough effect; inconclusive means small, poorly fitted or top-dose-only effect; inactive means flat fitted curve, though single readings scatter. Many of the other results were omitted from the sample, so actives are more common in it than they were.
Potency means the concentration at half of the fitted maximal effect.

Chain of Luciferin 4-monooxygenase (Photinus pyralis) (P08659 whole entry, looked up): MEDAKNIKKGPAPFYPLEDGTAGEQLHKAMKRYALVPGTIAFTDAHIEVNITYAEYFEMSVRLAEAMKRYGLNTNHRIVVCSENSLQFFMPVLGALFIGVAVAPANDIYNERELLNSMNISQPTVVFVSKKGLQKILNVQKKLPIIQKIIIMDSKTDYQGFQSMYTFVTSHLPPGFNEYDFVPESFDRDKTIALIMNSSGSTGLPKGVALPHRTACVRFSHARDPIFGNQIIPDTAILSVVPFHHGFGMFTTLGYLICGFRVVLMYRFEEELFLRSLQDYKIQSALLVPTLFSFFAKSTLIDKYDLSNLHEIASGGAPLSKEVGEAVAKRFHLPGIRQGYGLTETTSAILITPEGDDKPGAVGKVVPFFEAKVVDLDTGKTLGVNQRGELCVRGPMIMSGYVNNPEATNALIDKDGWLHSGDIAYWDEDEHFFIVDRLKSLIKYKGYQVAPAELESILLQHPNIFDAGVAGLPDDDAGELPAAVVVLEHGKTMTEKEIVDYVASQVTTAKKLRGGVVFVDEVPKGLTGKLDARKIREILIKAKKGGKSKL

The target in the experiment is Luciferin 4-monooxygenase (Photinus pyralis) (UniProt P08659). Kind of experiment: qHTS profiling assay for firefly luciferase inhibitor/activator using purifed enzyme and Km concentrations of substrates (counterscreen for miR-21 project). Further: nearly all actives have a fitted effect of over 55% in size. Conditions: purified FLuc, luminescence inhibition; series mostly up to 57.5 µM. The essentials:
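Purified P. pyralis luciferase, 10 nM final, with Km-level 10 uM D-luciferin and 10 uM ATP in 50 mM Tris acetate pH 7.5, 10 mM Mg acetate, 0.01% Tween-20, 0.05% BSA; 6-point qHTS titration about 60 µM downward; luminescence read.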
For orientation: In qHTS, concentration-response curves come from the screen itself.
`Cc1ccc(C)c(Nc2nnc(-c3ccc(C)c(S(=O)(=O)N4CCCCC4)c3)c3ccccc23)c1`: the Potency result is “inactive”.
Regarding `O=C(NCCCN1CCOCC1)c1cc(-c2ccccc2F)no1`, the Potency result is “inactive”.
Regarding `O=C(Cc1c(F)cccc1Cl)N1CCN(C(=O)c2ccco2)CC1`, the Potency result is “inactive”.
In the case of `O=C(COc1ccc2oc3c(c2c1)CCCC3)Nc1ccccn1`, the Potency was 1.07 µM (active).
In the case of `Cc1n[nH]c(=O)nc1N/N=C/c1cccs1`, the Potency entry is “inactive”.
With `O=C(CSc1nccn1-c1ccc(F)cc1)Nc1cccc2ccccc12` the entry was “inactive”.
For `CNC(=O)CN1C(=O)c2cccnc2Sc2ccccc21`, the Potency result is “inactive”.
Consider `Cc1nc(Cl)cc(N/N=C/c2ccccc2)n1`, for which the Potency was 16.9 µM (active).
In the case of `Cc1ccc(C)c(OCc2cc(C(=O)N3CCN(c4cnccn4)CC3)no2)c1`, the Potency entry is “inactive”.
For the compound `CCOc1c(Br)cc(/C=C2\C(=O)N(CCC#N)N=C2C)cc1OC`, the Potency entry was “inactive”.
In the case of `COc1ccc(C(=O)CSc2nccc(=O)[nH]2)cc1`, the Potency entry was “inactive”.
Consider `CCOc1ccc(-c2nc(C)sc2CC(=O)O)cc1`, for which the Potency entry is “inactive”.
In the case of `CCCC(=O)Nc1ccc(C(=O)N/N=C/c2ccc[nH]2)cc1`, the Potency result was “inactive”.
For the compound `Cc1ccc(C2Nc3cccc4cccc(c34)N2)cc1`, the Potency is 10.7 µM (active).
For `CC(=O)c1cnc(-c2ccccc2)s1`, the Potency result was “inactive”.
Consider `O=C(NCC1CCCO1)c1ccc(S(=O)(=O)Nc2ccc(F)cc2)cc1` (stereo unspecified), for which the Potency result was “inactive”.
With `Cc1cccc(NS(=O)(=O)c2ccc(-c3cnc(C4CC4)o3)cc2)c1` the entry was “inactive”; with `CC(C)(C)c1cc2cccnc2n1Cc1ccccc1`, “inactive”.
Turning to `CSc1ccc(CCNC(=O)c2ccc3c(c2)nc2n3CCOC2)cc1`, the Potency entry was “inactive”.
Consider `Cc1ccc(CNS(=O)(=O)c2ccc(-c3cc(C(F)(F)F)on3)s2)cc1`, for which the Potency result was “inactive”.
As for `COc1ccc(Cn2c(C(=O)O)c(CNCCc3cccs3)c3ccc(OC)cc32)cc1`, the Potency entry was “inactive”.
On to `CCCn1nc(NS(=O)(=O)c2ccc(F)cc2)c2cc3ccccc3nc21`, for which the Potency entry is “inactive”.
As for `COc1cc(OC)cc(C(=O)OCC(=O)Nc2sccc2C(N)=O)c1`, the Potency was 15.1 µM (active).
In the case of `N#Cc1c(NC(=O)C2CC(Cl)=CCC2C(=O)O)sc2c1CCCCC2` (stereo unspecified), the Potency result was “inactive”.
Take `CCOc1ccccc1C(=O)Nc1ccc2c(c1)N(C)C(=O)c1ccccc1S2`: the Potency entry was “inactive”.
`CC(C)[C@H](NC(=O)N1CCn2c1nc1ccccc12)C(=O)NCCc1ccccc1`: the Potency result is “inactive”.
Turning to `Cc1ccc(CNC(=O)Cn2c(=O)ccc3cc(S(=O)(=O)N4CCCC4)ccc32)cc1`, the Potency result was “inactive”.
Take `COC(=O)c1ccc(NCC(=O)c2ccccc2)cc1`: the Potency is 1.51 µM (active).
With `COc1ccc(S(=O)(=O)Nc2ccc3cn[nH]c3c2)cc1[N+](=O)[O-]` the entry was “inactive”; with `CCCCNC(=O)C1CCCN(c2nnc(C)c3c(C)n(-c4ccc(Cl)cc4)nc23)C1` (stereo unspecified), “inactive”.
The result for `CC(C)c1cc(C(=O)N/N=C/c2ccoc2)c(O)c(C(C)C)c1` reads “inactive”.
The result for `CCOC(=O)c1ccc(NC(=O)c2c(NCc3cccc(OC)c3)sc3c2CCC3)cc1` reads “inactive”; that for `CCc1cccc(NC(=O)CN(c2ccc(C)c(C)c2)S(=O)(=O)c2ccsc2C(=O)OC)c1`, “inactive”.
On to `CC(C)(CNC(=O)CNC(=O)C1CCCCC1)N1CCOCC1`, for which the Potency entry is “inactive”.
As for `COc1ccc(NC(=O)CSc2nccn2Cc2ccc3c(c2)OCO3)cc1`, the Potency result is “inactive”.
The result for `O=C(c1cccs1)N1CCN(C(=O)N2CCOCC2)CC1` reads “inactive”.
The result for `N/C(=N\OC(=O)CCC1CCCCC1)c1ccccn1` reads 0.536 µM (active); that for `CC(=O)N1c2ccc(S(=O)(=O)N(C)CC(=O)N(C)Cc3ccccc3)cc2CC1C` (stereo unspecified), “inactive”.
Consider `Cc1ccc2nc(-c3cccc(Br)c3)cc(C(=O)Nn3cnnc3)c2c1`, for which the Potency is 0.536 µM (active).
In the case of `CCc1ccc(NC(=O)c2cc3c(=O)n(Cc4cccnc4)ccc3nc2C)cc1`, the Potency entry is “inactive”.
`COc1cccc(NC(=O)NCCN2CCCCC2)c1`: the Potency entry was “inactive”.
For the compound `CCCN(CCC)S(=O)(=O)c1ccc(C(=O)Nc2sc3c(c2C(=O)OC)CCN(CC)C3)cc1`, the Potency result is “inactive”.
The result for `O=C(Nc1cccc(-n2cnnn2)c1)c1cccnc1` reads “inactive”; that for `CCOC(=O)C1CN(S(=O)(=O)c2ccc(F)cc2)C1`, “inactive”; that for `O=C(c1ccco1)n1nc(-c2ccc(Cl)cc2)nc1NCc1ccccc1`, “inactive”.
With `CCOc1ccc(NC(=O)c2cc(C)nc3ccccc23)cc1` the entry was “inactive”.
`COc1cccc(CNC(=O)COc2cc(O)c3c(c2)OC(C)(C)CC3=O)c1`: the Potency entry was “inactive”.
As for `Cc1ccc(NC(=O)CN(C)C(=O)Cn2nnc(-c3ccccc3)n2)cc1`, the Potency result was “inactive”.
In the case of `Cc1ccc(F)cc1S(=O)(=O)N1CCC(c2nc3ccccc3s2)CC1`, the Potency result was “inactive”.
As to `CCOC(=O)c1ccc(NC(=O)Cc2cccs2)cc1`, the Potency was 15.1 µM (active).
With `Cc1ccccc1C(=O)Nc1ccccc1NC(=O)c1ccccc1C`, the Potency result is “inactive”.
As for `COc1ccc(CC(=O)N2N=C(C)CC2(O)C(F)(F)F)cc1` (stereo unspecified), the Potency result was “inactive”.
Take `COc1cccc(NC(=O)CSc2nccn(-c3ccc4c(c3)OCCO4)c2=O)c1`: the Potency entry is “inactive”.
As to `CCOc1ccc(C(=O)Nc2nccs2)cc1[N+](=O)[O-]`, the Potency entry was “inactive”.
With `Clc1cccc(N=C2NN=C(c3ccc4c(c3)OCCO4)CS2)c1` the figure was 2.13 µM (active); with `Cc1ccn2c(Nc3ccc4c(c3)OCCO4)c(-c3ccc(C)s3)nc2c1`, 8.49 µM (active); with `Cc1cc(=O)[nH]c(N/N=C/c2ccc3c(c2)OCCO3)n1`, 10.7 µM (active).
With `Cc1[nH]c(=O)c(C(=O)/C=C/c2ccccc2)c2c1CCCC2` the entry was “inactive”.
The result for `Cc1ccc(C(=O)NCCSc2c(C)[nH]c3ccccc23)cc1C` reads “inactive”; that for `CNC(=O)c1csc(Cc2c(Cl)sc3ccc(Cl)cc23)n1`, “inactive”.
Regarding `COc1ccccc1NC(=O)COc1ccc(C(=O)OCC(=O)N(C(C)C)C(C)C)cc1OC`, the Potency entry was “inactive”.
Take `Cc1c(NC(=O)c2cc(=O)c3ccccc3o2)c(=O)n(-c2ccccc2)n1C`: the Potency entry was “inactive”.
Regarding `Cc1oc2ccc(O)c(CN3CCC(C)CC3)c2c1C(=O)Nc1ccccc1`, the Potency entry was “inactive”.
In the case of `CCCn1c(C2CCCN2c2nc(-c3ccc(OC)cc3)cs2)nc2ccccc21` (stereo unspecified), the Potency entry was “inactive”.
For `CC(C)c1ccc(-c2nn[nH]n2)cc1`, the Potency is 6.01 µM (active).
Turning to `Cc1ccccc1CNC(=O)CCc1cn(Cc2ccccc2C)c2ccccc12`, the Potency result was “inactive”.
Consider `Cc1ccc(C(=O)OCC(=O)NCc2ccc3c(c2)OCO3)s1`, for which the Potency entry was “inactive”.
For the compound `O=C(O)c1c(CNCc2cccc(F)c2)c2ccccc2n1Cc1ccccc1`, the Potency entry is “inactive”.
`Cc1ccc2cc(/C=N/NC(=O)[C@@H]3CCCN3)c(Cl)nc2c1`: the Potency result was “inactive”.
For `O=C(OCc1ccccc1F)c1ccc2c(c1)OCCO2`, the Potency is 6.01 µM (active).
`COc1ccc(CCNC(=O)c2cn(C)c3ccc(S(=O)(=O)N(C)C4CCCCC4)cc3c2=O)cc1OC`: the Potency entry was “inactive”.
With `O=S(=O)(Nc1ccccc1)c1ccc(NS(=O)(=O)c2cccs2)cc1` the entry was “inactive”; with `O=C(CN1C(=O)COc2ccc(Cl)cc21)Nc1ccc(N2CCOCC2)cc1`, “inactive”; with `Oc1cccc(/C=N/Nc2ccc(Cl)nn2)c1O`, 8.49 µM (active).
Consider `Cc1csc(NC(=S)Nc2cccc(Cl)c2)n1`, for which the Potency is 4.78 µM (active).
For `COc1cc(C(=O)OCC(=O)NC(C)CCc2ccccc2)cc(OC)c1OC` (stereo unspecified), the Potency entry is “inactive”.
With `Cc1cc(C)c(S(=O)(=O)N2CCC(C(=O)OCc3c(C)noc3C)CC2)c(C)c1` the entry was “inactive”.
Turning to `O=C(/C=C/c1cnc2ccccc2n1)NC1CCCCCC1`, the Potency is 13.5 µM (active).
Take `COC(=O)c1cc(NC(=O)c2ccco2)ccc1N1CCOCC1`: the Potency result is “inactive”.
With `Cc1ccc(CN2CCc3nc(N4CCN(C)CC4)ncc3C2)cc1` the entry was “inactive”; with `Cc1cccc(OCC(=O)NCCCNC(=O)c2ccccn2)c1`, “inactive”; with `CCc1noc(C)c1C(=O)NNC(=O)c1ccc(F)cc1`, “inactive”.
With `O=C(O)c1ccccc1N=N/C(=N/Nc1cc(S(=O)(=O)O)ccc1O)c1ccccc1` the figure was 16.9 µM (active).
As to `COc1ccc(CCNc2nc(-c3ccc(Cl)cc3)cc(C(F)(F)F)n2)cc1OC`, the Potency result is “inactive”.
On to `COc1cc(F)c(C2=CC(=O)CC(C)(C)C2)cc1F`, for which the Potency result was “inactive”.
In the case of `CCOc1cccc(/C=N/N2C(=O)CSC2=S)c1O`, the Potency was 21.3 µM (active).
Consider `COc1ccc(C(=O)/C=C/c2ccc(OC3CSC3)cc2)cc1`, for which the Potency was 12 µM (active).
For the compound `CCOC(=O)c1ccc(NC(=O)C2CC(=O)N(c3ccc4c(c3)OCCO4)C2)cc1` (stereo unspecified), the Potency entry is “inactive”.
`COc1ccc(CCNC(=O)c2c3c(nc4ccccc24)C(=O)N(C2CCCCC2)C3)cc1OC`: the Potency entry is “inactive”.
With `Cc1ccc(NC(=O)NC(C)c2c(-n3cccc3)sc(C)c2C)c(C)c1` (stereo unspecified) the entry was “inactive”; with `COc1cc(NS(=O)(=O)c2ccc(NC(C)=O)cc2)cc(OC)c1`, “inactive”.
With `COc1cc2c(cc1OC)CN(CC(=O)Nc1ccc(F)cc1)CC2`, the Potency result is “inactive”.
Regarding `O=C(CSc1nnc(CN2CCCC2)n1-c1ccc(F)cc1)c1ccc2c(c1)OCO2`, the Potency entry is “inactive”.
The result for `COc1ccc(CN2CCc3nc(Nc4ccccc4)ncc3C2)c(OC)c1OC` reads “inactive”; that for `COc1ccc(OC)c(CNC(=O)CN2C(=O)CCn3nc(-c4cn(C)c5ccccc45)cc32)c1`, “inactive”.
As for `CCCn1nc(C(=O)N2CCCc3ccccc32)c2ccccc2c1=O`, the Potency result is “inactive”.
As to `CC(C)N(Cc1nnc(-c2ccc(Cl)cc2)o1)C(=O)C1=COCCO1`, the Potency entry was “inactive”.
With `Cc1cccc(NC(=O)N2CCC(CN3CCc4ccccc4C3)CC2)c1C` the entry was “inactive”; with `COCCNC(=S)N1CCC(NC(=O)C23CC4CC(CC(C4)C2)C3)CC1`, “inactive”.
Take `CCCN1C(=O)C(O)(CC(=O)c2ccc(CC)cc2)c2cc(Br)ccc21` (stereo unspecified): the Potency entry is “inactive”.
For `Cc1cc(CO)nn1-c1ccc([N+](=O)[O-])cc1`, the Potency result was “inactive”.
The result for `CC1(c2ccc(Cl)cc2)NC(=O)N(CC(=O)c2ccc3c(c2)OCO3)C1=O` (stereo unspecified) reads “inactive”.
With `COc1ccc(N2CCN(c3nc(-c4ccccc4F)nc4ccccc34)CC2)cc1`, the Potency entry was “inactive”.
As to `COc1ccccc1N1CCN(CCCNC(=O)c2cnn(-c3ccccc3Cl)c2C2CCN(C(=O)OC(C)(C)C)CC2)CC1`, the Potency result was “inactive”.
The result for `CCOC(=O)c1c(C)oc2nc(C)nc(N(CC(C)C)CC(C)C)c12` reads “inactive”; that for `Cc1ccc(CSc2ccc(S(=O)(=O)N3CCCCC3)cn2)cc1`, “inactive”; that for `Cc1ccc2c(c1)N(C(=O)Nc1ccc(Br)cc1F)CCO2`, “inactive”.
Turning to `COc1ccc2oc(=N)c(C(=O)Nc3ccc(Br)cc3)cc2c1`, the Potency entry was “inactive”.
With `Cc1ccc(N2CC(C(=O)Nc3cc(Cl)ccc3-n3cncn3)CC2=O)cc1` (stereo unspecified), the Potency result is “inactive”.
With `Cc1ccc(S(=O)(=O)Nc2ccc3ncccc3c2)cc1`, the Potency result is “inactive”.
Turning to `CC(C)CNC(=S)NC(=O)c1ccc(Cl)cc1`, the Potency is 12 µM (active).
